Potency and affinity values are given separately. Activity calls are given as the source filed them. How the calls were made is not given here.
Assay: yeast V-ATPase proton pumping modulator potency, dose response, S. cerevisiae, pHLuorin, cherry pick 2 (AID 602198)
Settings: pHLuorin vacuolar pH fluorescence; series mostly up to 33.1 µM

outcome, inactive:
O=C(O)c1ccc(/C=N/N2CCN(C3c4ccccc4-c4ccccc43)CC2)cc1, O=[N+]([O-])c1ccc2c(c1)-c1ccccc1C2=NO, O=C(c1ccc([N+](=O)[O-])o1)N1CCN(c2nc3c(Cl)cccc3s2)CC1, CC1(C)CC(=O)C(C(C2=C(O)CC(C)(C)CC2=O)c2cccs2)C(=O)C1 (centres undefined), O=C(NC1CCCCC1)c1c(O)nc2sccn2c1=O, COc1ccc2nc(N3CCN(C(=O)c4ccc([N+](=O)[O-])o4)CC3)sc2c1, CC1=NOC(=O)/C1=C\c1ccccc1, Cc1ccc2oc(C(=O)N(C)Cc3ccc(C)o3)c(C)c2c1, O=C1Oc2ccccc2C(=O)/C1=C/c1ccccc1O

From PubChem BioAssay AID602198 (NMMLSC, 2012)
